Compound activity deposited in PubChem by National Center for Advancing Translational Sciences (NCATS).
Rows were chosen to be rich in hits. Some 21% of all compounds tested hit in one or more screens of this group.
Pf growth 48h: inhibits P. falciparum growth in the first generation, 48 h. P. falciparum luciferase growth in erythrocytes, 48 h. Potency, µM (top dose mostly 28.7 µM), for the others: at the top dose activity change, negative = inhibition, usual class: inhibitors. 310,000 tested, 5.9% active. AID 504832; note: potency is the fitted concentration of half-maximal effect; % is set by controls: 0 for no effect and ±100 for the full control effect
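Luciferase-expressing parasites in RBCs, 2% Hct / 0.1% parasitemia final; RPMI 1640 + 0.5% Albumax; 37 C, 5% CO2, one generation; luminescence read-out, lower signal = inhibition.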
CHX counter: counter-screen hit for Shiga toxin inhibitors, cycloheximide | cell reporter, cycloheximide protein synthesis inhibition counterscreen | max response, % | 300,000 tested, 12% active; in the data active = max response mostly above about 13%, no sharp cut-off; inactive = mostly below about 14%; note: read at 38.3 µM for the half of the compounds with a filed dose; 0% is about no effect
Pf growth 96h: P. falciparum growth inhibition at 96 hours | P. falciparum luciferase reporter growth, 96 h | Potency, µM (highest dose often 28.7 µM), for inactives: top-dose activity change, negative = inhibition, hits mostly inhibitors | 320,000 tested, 6.9% active | AID 504834; note: potency is the fitted concentration of half-maximal effect; % is set by controls: 0 for no effect and ±100 for the full control effect
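Compounds incubated with erythrocytes infected by luciferase-expressing P. falciparum (2% hematocrit, 0.05% parasitemia final) for 96 hours, 37 C in 5% CO2. Growth inhibition scored as decreased luciferase luminescence.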
Shiga toxin inh: blocks Shiga toxin action in Vero cells; AID 2315; 290,000 tested, 9.2% active; Vero cells, Shiga toxin protein synthesis inhibition reporter; inhibition, % at 38.7 µM; in the data active = inhibition mostly above about 28%, no sharp cut-off; inactive = mostly below about 43%; note: 0% is about no effect
NS1 function inh: inhibitors of influenza NS1 protein function. Potency, µM (top dose mostly 46.1 µM), for the others: top-dose activity, positive = more growth. 270,000 tested, 0.4% active. AID 2326; calls by dose curve; note: potency is the fitted concentration of half-maximal effect; actives are rising curves; nearly all actives have a fitted effect of over 50% in size
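A cell-based growth assay was used: compounds that relieve NS1-induced slow growth of budding yeast raise OD600. Assay medium was yeast nitrogen base with ammonium sulphate and -URA supplement, pH 6.0, with 2% galactose.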
SARS PLP yeast: inhibitors of SARS-CoV papain-like protease in yeast; S. cerevisiae expressing SARS-CoV PLpro, growth rescue; Potency, µM (series often up to 32.9 µM), for inactives: top-dose activity, positive = growth rescue, actives largely listed as activators; 330,000 tested, 0.19% active; AID 485353; calls by dose curve; note: potency is the fitted concentration of half-maximal effect; 0% is about no effect; nearly all actives have a fitted effect of over 55% in size
* = called active by the depositor; ? = inconclusive; / = no result given; + = active, no number; [ ] = another dose, or the depositor's remark. Unless noted, calls come from the whole dose curve; as a rule, active = well fitted inhibition curve with a large enough effect; inconclusive = small, poorly fitted or top-dose-only effect, or another doubt; inactive = no such curve, though single readings can be large or run the other way.

SMILES	Pf growth 48h	CHX counter	Pf growth 96h	Shiga toxin inh	NS1 function inh	SARS PLP yeast
O=C(O)Cc1c[nH]c2ccc(F)cc12	/	/	/	/	-4%	/
CCN1C(=O)[C@H]2[C@@H](c3ccc(-c4ccc(OC)cc4)c(OC)c3)N[C@@](Cc3ccccc3)(C(=O)OC)[C@H]2C1=O	/	/	/	/	/	12%
C[N+]1(C)CCN(c2ccccc2)CC1	-34%	-3	?	-7	11%	-4%
Nc1c(-c2ccccc2)sc2ccc3ccccc3[n+]12	7%	12*	?	22	-4%	14%
Cc1ccc(S[C@@H](CCN2CC[C@H](C)CCC2=O)c2ccccc2)cc1	?	-1	9.3µM*	8	-83%	-17%
C/C(=N\NC(=O)c1ccc([N+](=O)[O-])cc1Cl)c1ccccc1	0%	32*	39%	56*	-2%	-1%
O=C(NCC1CCCO1)c1ccc(COCC(F)(F)C(F)F)cc1 (stereo not given)	33%	19*	/	26	4%	5%
CCOc1ccccc1N(CC(=O)NCc1ccccc1)C(=O)CCC(=O)Nc1cc(C)ccn1	?	9	24%	-14	-12%	-1%
Cc1ccccc1NCN1C(=O)C2CCC(C)(C1=O)C2(C)C (stereo not given)	20%	-4	22%	3	-1%	1%
CCN(CC)S(=O)(=O)c1ccc(C(=O)NCc2cccs2)cc1	-12%	-1	-17%	19	0%	/
CC(C)CCNC(=O)CCc1nnc(Cc2c[nH]c3ccccc23)o1	-15%	9	?	10	2%	-1%
CC(C)NC(=O)NC(=O)COc1c(F)c(F)cc(F)c1F	5%	5	/	21	3%	10%
CN(C)C(=O)OCC1COc2ccccc2O1 (stereo not given)	6%	7	43%	-14	3%	1%
CN(C)c1ccc(/C=C/c2cc[n+]([O-])cc2)cc1	66%	42*	2.1µM*	172*	-7%	7%
Cc1cc(OCC(=O)OCC(=O)c2ccc[nH]2)ccc1Cl	-2%	/	0%	/	/	2%
NC(=O)NC(=O)COC(=O)c1ccc2c(c1)C(=O)N(Cc1ccccc1)C2=O	23%	-1	32%	-10	2%	1%
O=C(Nc1nc(-c2cccs2)cs1)C1=COCCO1	115%	40*	446%	68*	-18%	-47%
COc1cccc(C2Nc3ccccc3C(=O)N2O)c1O (stereo not given)	27%	3	15%	41	-23%	2%
COc1ccc(NC(=S)NC(=O)c2ccccc2)cn1	39%	69*	208%	132*	-21%	-2%
Cc1ccc(N(C)C(=O)Oc2cccc3cccnc23)cc1	-3%	-3	18%	34	-8%	-6%
COc1ccc2c(c1)-c1nc(NC(=O)c3ccco3)sc1CC2	154%	49*	0%	121*	-4%	-74%
O=C(CSc1nnc(CNC(=O)c2cccs2)o1)Nc1ccc(Cl)cc1	2%	1	10µM*	-5	-7%	?
COc1ccc(-c2nc(NC(=O)CSc3nnc(C)s3)ns2)cc1	40%	34*	152%	33*	14%	3%
CCc1ccc(C(=O)OCC(=O)c2c(N)n(CC(C)C)c(=O)n(C)c2=O)cc1	?	5	13µM*	31	/	-9%
COc1ccccc1CNC(=O)c1ccc(NC2=NC3CS(=O)(=O)CC3S2)cc1 (stereo not given)	14%	-4	12µM*	-6	-4%	-8%
SMILES	Pf growth 48h	CHX counter	Pf growth 96h	Shiga toxin inh	NS1 function inh	SARS PLP yeast
CC(C)c1ccc(NC(=O)c2ccc3snnc3c2)cc1	-1%	2	74%	-10	-12%	-2%
COC(=O)c1ccc(NC(=O)CSc2nc3ncccc3[nH]2)cc1	15%	12*	19%	22	-1%	0%
Cc1cccc(C(=O)Nc2cccc(Br)c2)c1[N+](=O)[O-]	5%	9.3*	44%	7	-3%	0%
Cc1cc(C(=O)N/N=C2\CCCC(=O)C2)c(C)o1	5%	/	28%	/	/	4%
COC(=O)CCNC(=O)Cc1ccc(S(=O)(=O)N2CCCCC2)s1	?	/	5%	/	/	1%
N#CC(=NCc1cccnc1)C1=C(O)c2ccccc2C1=O	-7%	2	?	-12	-2%	-2%
Cc1ccc(C(=O)O/N=C(\N)c2ccccn2)c(Cl)c1	?	-11	?	/	-99%	-18%
COc1ccc(CN2CCC(N3CC(C)OC(C)C3)CC2)c(OC)c1OC (stereo not given)	3%	-2	-11%	-3	2%	0%
CC(OC(=O)CNC(=O)c1cccs1)C(=O)Nc1ccc(S(N)(=O)=O)cc1 (stereo not given)	33%	/	-9%	/	/	2%
CC(C)(C)C(=O)c1cnc(Nc2ccccc2Cl)s1	77%	59*	157%	67*	3%	/
O=C1C=C(Nc2ccccc2)CC(c2ccccc2)C1 (stereo not given)	-14%	3	1.9µM*	22	/	0%
O=C(COc1nsnc1N1CCOCC1)Nc1ccc([N+](=O)[O-])cc1	5.2µM*	-2	-22%	-18	-1%	1%
CCn1c(C)[n+](Cc2ccccc2)c2ccc(C(=O)OC)cc21	?	-3	4%	20	/	3%
COC(=O)C1=C(C)N(Cc2ccccc2)C(=O)/C1=C\c1ccco1	-23%	8	-7%	21	3%	-1%
Cc1ccc(-c2nc(CN(C)C)cc(CN(C)C)c2O)cc1	6.6µM*	1	?	17	-7%	-3%
O=C(Nn1c(=S)[nH]c2ccccc2c1=O)c1ccncc1	42%	-3	?	25	4%	0%
Cc1ccnc(NC(=O)COc2ccc3oc4c(c3c2)CCCC4)c1	125%	43*	12µM*	66*	-7%	3%
CC(=O)Oc1ccc(C(=O)Nc2cccc(C(=O)NC(C)(C)C)c2)cc1	-4%	-2	5.2µM*	43	/	1%
O=C(CSc1nnc2c(Cl)cc(C(F)(F)F)cn12)NCc1ccc(F)cc1	?	4	8.3µM*	21	16%	-1%
COCCN(C(=S)Nc1cccc(OC)c1)C1CCN(C(C)=O)CC1	-7%	-4	21%	-1	4%	-22%
